# Results as given in PubChem BioAssay (NCI).
# This is part of a sample that, as a whole, favours compounds with a hit. Of some 83,000 tested, about 20% had one in any assay.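 Plates (96-well) were seeded with cells, treated with compound at one concentration, and incubated for 48 hours before percent growth was determined.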 Unmarked numbers belong to inactive results. The source made the active and inactive calls. Rule for the calls: active = growth percent below 10; inactive = the rest.
# Columns and labels:
# Test in all cases: NCI-60 one-dose screen, 48 h (100 = growth as untreated, 0 = no growth, -100 = all killed)
# [1] = test system: SK-MEL-2 melanoma; details: 10 µM unless noted
# [2] = test system: EKVX NSCLC; details: 10 µM unless noted
# [3] = test system: SN12C renal; details: 10 µM unless noted
# [4] = test system: UO-31 renal; details: 10 µM unless noted
# [5] = test system: TK-10 renal; details: 10 µM unless noted
# [6] = test system: A498 renal; details: 10 µM unless noted
# [7] = test system: CCRF-CEM leukemia; details: 10 µM unless noted
# [8] = test system: MOLT-4 leukemia; details: 10 µM unless noted
# [9] = test system: CAKI-1 renal; details: 10 µM
SMILES,growth [1],growth [2],growth [3],growth [4],growth [5],growth [6],growth [7],growth [8],growth [9]
COc1ccc(-c2nnc(SCC(=O)Nc3ccc(C(=O)/C=C/c4ccc(Cl)cc4)cc3)o2)cc1OC,72%,80.2%,47.8%,72.3%,52.8%,88.7%,65.1%,–,–
Cc1nccc2c3ccc(OCc4cn(Cc5ccc(Br)cc5)nn4)cc3n(CCCc3ccccc3)c12,80.7%,85.5%,92.1%,71.2%,101%,91%,83.1%,90.8%,–
CCCCOc1c(N)cc(Cl)cc1C(=O)OCCN(CC)CC,90.9%,104%,97%,82.3%,94.3%,80.1%,72.6%,58.4%,–
CN(C)CC/C=C1\c2ccccc2Sc2ccc(Cl)cc21,89.6%,78.6%,48%,41.3%,75.8%,89.5%,59.4%,44.8%,52.7%
CC[C@@]1(O)C(=O)OCc2c1cc1n(c2=O)Cc2c-1nc1ccccc1c2/C=N/OC(C)(C)C,-17.8% (active),17%,5.56% (active),-64.8% (active),1.26% (active),-70.2% (active),4.16% (active),-10.6% (active),–
COc1ccc(/C=C/C(=O)c2ccc(NC(=O)CSc3nnc(-c4cc(OC)c(OC)c(OC)c4)o3)cc2)cc1,37.7%,-2.83% (active),-43.5% (active),-85.3% (active),78.8%,90.5%,-1.51% (active),–,–
CCN(CC)C(=O)C1CCN(C(=O)c2ccccc2)CC1,98.3%,101%,101%,89.2%,87.1%,85.7%,80.9%,92.2%,–
COc1ccccc1C(OC(C)=O)OC(C)=O,90.7%,99%,111%,89.9%,91.1%,113%,113%,103%,–
COc1cc(/C=C2/Oc3cc4occc4c(OC)c3C2=O)ccc1OCC(=O)Nc1ccncc1,102%,97.4%,104%,70.3%,127%,111%,103%,–,–
COc1ccc(NC(=O)Nc2ccc(-c3ccc(OC)c(OC)c3)nc2C)cc1,79.6%,91.1%,64.4%,81.7%,60.4%,71.9%,97.2%,–,–
COc1ccccc1NC(=O)COc1ccc(/C=C2/Oc3cc4occc4c(OC)c3C2=O)cc1OC,108%,99.2%,104%,99.9%,119%,99%,69.9%,83.4%,–
CC(CN(C)C)CN1c2ccccc2CCc2ccccc21 (centres undefined),88.8%,80.6%,73.7%,38.9%,87.2%,104%,87.1%,81.2%,70.6%
CCn1c(C)nc([N+](=O)[O-])c1Sc1nc(N)nc2nc[nH]c12,40.5%,38.9%,33%,37.5%,34.5%,57%,11.8%,14.3%,–
O=C1C(Cl)=C(Nc2cccc3cc4ccccc4nc23)C(=O)c2ccccc21,44.2%,71.9%,45.1%,25.7%,54.5%,46.5%,64.8%,25.9%,–
NC(=NCCCOc1ccc(F)cc1)Nc1ccc(Cl)c(Cl)c1,95.9%,74.9%,66%,51.6%,69%,60.9%,60.4%,–,–
Cc1c(F)cccc1NC(=O)c1sc2nc3c(cc2c1N)CCCCC3,40.7%,64.7%,84.6%,72.7%,85.3%,33.7%,23.6%,30.7%,–

SMILES,growth [1],growth [2],growth [3],growth [4],growth [5],growth [6],growth [7],growth [8],growth [9]
CNCCCOc1c(Br)cc(CCNC(=O)/C(Cc2ccc(OC)c(Br)c2)=N/O)cc1Br,40%,65.5%,57.6%,41.7%,74.1%,39.4%,31.6%,10.3%,–
COc1ccc2c(c1)OC(N(C(C)=O)C(C)=O)=C(C#N)C2c1ccc(F)cc1 (centres undefined),25.1%,47.9%,51.5%,45.8%,71.2%,12.8%,10.9%,28.7%,–
CC(C)CNCC(=O)Nc1ccc(Cc2ccc(NC(=O)CNCC(C)C)cc2)cc1,87.6%,67.9%,49.7%,38.4%,84.8%,47.2%,26.4%,–,–
COc1ccc(-c2ccc(NC(=O)Nc3cccc(C(F)(F)F)c3)c(C)n2)cc1,75.9%,41.4%,68%,55.1%,76.7%,52.1%,42.9%,33.7%,–
O=S(c1ccccc1)c1ccc2nnnn2n1 (centres undefined),98.9%,101%,101%,73.1%,99%,86.6%,44.9%,83.8%,–
C#C[C@@]1(O)[C@@H](CO)O[C@@H](n2cc(C(F)(F)F)c3c(N)ncnc32)[C@@H]1O,-52.9% (active),5.12% (active),9.05% (active),-35.4% (active),12.5%,-84.3% (active),5.1% (active),-8.68% (active),–
O=C(O)c1ccc(-n2cc(/C=N/Nc3ccc(Cl)cc3)c(-c3ccc(F)c(F)c3)n2)cc1,75.5%,59.7%,93.2%,46%,94.1%,49.9%,32.3%,37.6%,–
NS(=O)(=O)c1ccc(Nc2nc(O)c(/C=C3\C=Nc4ccccc43)s2)cc1,103%,98.2%,91.1%,70.7%,112%,106%,85.6%,95.4%,–
CCN(CC)CCC(C(=O)O)(c1ccccc1)c1ccccc1,112%,96.1%,103%,89.1%,97.9%,102%,96.6%,89.4%,–
Cc1cc(Nc2ccc(Cl)c(Cl)c2)nc(N)n1,102%,54.7%,106%,86.2%,87.3%,78.8%,98.5%,78.8%,–
CCn1cc(C(=O)O)c(=O)c2cc(F)c(N3CCN(CC(=O)Nc4ccc(C(C)=O)cc4)CC3)cc21,92.8%,103%,98.9%,93.6%,89.3%,95.5%,98.7%,97.6%,–
CCCCCCCCCCCCCCCCNc1ccccc1,90%,106%,70.7%,57.9%,90.9%,114%,44.4%,43.1%,–
CCOc1ccc(NC2=C(Cl)C(=O)c3ccccc3C2=O)cc1,88.2%,87.2%,61%,77.9%,136%,80.8%,33.3%,75.7%,–
COC(=O)/C=C/C(=O)c1cc(C)cc(C)c1O,99.2%,95.9%,109%,88%,96.9%,105%,90.3%,89.8%,–
CC1CCC(C(C)C)C(NN)C1 (centres undefined),101%,102%,102%,88.8%,96.5%,105%,89.5%,65.9%,–
